Screens from PubChem BioAssay.
Most compounds without a hit are left out; they make up all but 8.7% or so of the library.
Vaccinia mCherry – vaccinia inhibition (mCherry reporter). Vaccinia virus mCherry reporter infection, fluorescence. Potency, µM (titrated, usually from 36.5 µM), for the others: at the highest dose activity change, negative = inhibition, hits mostly inhibitors. 0.63% of 310,000 active. AID 720579; calls by dose curve; tested in A549 cells; note: nearly all actives have a fitted effect of over 35% in size
Pf growth 48h – inhibits P. falciparum growth in the first generation, 48 h. P. falciparum luciferase growth in erythrocytes, 48 h. Potency, µM (doses to about 28.7 µM), for the others: at the top dose activity change, negative = inhibition, actives largely listed as inhibitors. AID 504832. 5.9% of 310,000 active
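Here the parasites carry a stable luciferase gene and grow inside erythrocytes in Albumax-based RPMI medium with compound for one erythrocytic cycle. Activity is scored as loss of luminescent signal.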
VACV Venus inh – vaccinia inhibition (Venus reporter); 0.46% of 330,000 active; Vaccinia virus Venus reporter expression, fluorescence; Potency, µM (titrated, usually from 36.5 µM), for the others: at the highest dose activity change, negative = inhibition, hits mostly inhibitors; AID 720580; calls by dose curve; tested in A549 cells; note: nearly all actives have a fitted effect of over 30% in size
Pf growth 96h – P. falciparum growth inhibition at 96 hour, primary screen for plastid delayed-death inhibitors. 6.9% of 320,000 active. P. falciparum luciferase reporter growth, 96 h. Potency, µM (highest dose often 28.7 µM), without a hit: at the top dose activity change, negative = inhibition, hits mostly inhibitors
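P. falciparum expressing integrated firefly luciferase, in erythrocytes at 2% hematocrit, 0.05% parasitemia, incubated with compounds 96 h at 37 C, 5% CO2. Growth inhibition read as loss of luminescence; two-generation exposure targets delayed-death apicoplast inhibitors.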
AMA1 RON2 block – disrupts binding of P. falciparum AMA1 to RON2; AlphaScreen AMA1-biotinylated RON2 peptide binding; Potency, µM (highest dose often 58.2 µM), inactives show at the highest dose activity change, negative = inhibition, most hits filed as inhibitors; 0.2% of 360,000 active;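 note: 0% = vehicle wells and -100% = peptide control; nearly all actives have a fitted effect of over 45% in size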
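AMA1 (3D7) with his tag at 25 nM final met compounds first, then biotinylated RON2 peptide at 25 nM; detection used donor plus acceptor beads, 10 µg/mL apiece, read by AlphaScreen after 30 min at room temperature.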
Active calls of the source: *; i = inactive; ? = inconclusive; / = not tested or not shown; ! = not confirmed by another sample; [ ] = dose if it differs, or a comment. Unless noted, calls come from the whole dose curve; as a rule, active = well fitted curve in the direction sought with a large enough effect; inconclusive = small, poorly fitted or top-dose-only effect, or another doubt; inactive = no such curve, though single readings can be large; an effect the other way counts as inactive or inconclusive. Unless noted, % is set by controls: 0 for no effect and ±100 for the full control effect; potency is the fitted concentration of half-maximal effect.

SMILES	Vaccinia mCherry	Pf growth 48h	VACV Venus inh	Pf growth 96h	AMA1 RON2 block
CCc1nc2cc(C(=O)N[C@H]3CCCCNC3=O)cc(NC(=O)c3ccccc3OC)c2n1C	i	/	-13%	/	/
CCS(=O)(=O)N1CCN(c2ccc(C(=O)NC3C4CC5CC(C4)CC3C5)cc2[N+](=O)[O-])CC1 (stereo not drawn)	-8%	12µM*	-10%	?	-11%
CCOC(=O)N1CCN(c2nc(-c3ccc(F)cc3)cs2)CC1	-10%	13%	-7%	92%	-9%
COc1ccc(OC)c(CN2CCOc3ccc(C(O)c4cccnc4)cc3C2)c1 (stereo not drawn)	-22%	/	-13%	/	/
COc1ccc(-c2csc(NC(=O)c3ccco3)n2)cc1	-15%[1.46 µM]	270%	-21%	-22%	0%
CCn1cc(Cl)c(C(=O)N2N=C(c3ccc4ccccc4c3)CC2c2ccccc2O)n1 (stereo not drawn)	-29%	2.1µM*	?	1.5µM*	?
O=C(Cc1ccccc1)OCC(=O)c1ccccc1	-14%	0%	-7%	12µM*	8%
CCc1cc(C(=O)OC)c(NC(=O)CN2CCN(C(=O)C3CCCO3)CC2)s1 (stereo not drawn)	i	?	-6%	0.66µM*	1%
O=[N+]([O-])c1ccc(-c2csc3[n+]2CCS3)cc1	/	/	-18%	9.3µM*	-3%
CC1CCCN(c2nc3c(-c4ccc(Cl)cc4)nnn3c3ccccc23)C1 (stereo not drawn)	1%	/	1%	/	/
CC1CCN(S(=O)(=O)c2ccc3c(c2)CC(C)N3C(=O)C2CCC2)CC1 (stereo not drawn)	/	-27%	/	-17%	-2%
OCCN1CCN(c2cc(C(F)(F)F)nc3ccccc23)CC1	i	12µM*	-10%	-3%	-10%
COc1ccc(S(=O)(=O)N2CCCCC2)cc1NC(=O)CN(C)C1CCCCC1	-1%	?	-26%	?	3%
CC(=O)c1c(N2CCN(Cc3ccccc3)CC2)[nH]c(-c2ccccc2)nc1=S	/	4.7µM*	/	-101%	12%
COc1ccc(S(=O)(=O)Nc2cc(SCC(=O)O)c(O)c3ccccc23)cc1	/	4.1µM*	/	?	?
COC(=O)CCn1cnc2onc(-c3cc(F)cc(F)c3)c2c1=O	0%	/	4%	/	/
Oc1ccc(Cl)cc1CNn1cnnc1	-4%	19%	-2%	-19%	12%
Cc1cc(/C=C(\C#N)c2nc3ccccc3[nH]2)c(C)n1C	-21%	-22%	-27%	-99%	-6%
CCCCOc1ccc(/C=C/C(=O)NCCc2nc3ccccc3[nH]2)cc1	-16%	?	-10%	12µM*	4%
CN(C)c1ccc(C(C(=O)NCC2CCCO2)N(Cc2ccccc2)C(=O)c2snc(C(N)=O)c2N)cc1 (stereo not drawn)	i	?	-9%	0%	-19%
O=C(Cn1ncc2c3ccccc3n(Cc3ccc(F)cc3)c2c1=O)NCc1ccccn1	-22%	/	-26%	/	/
CCn1cc(CN2CCC(C(=O)Nc3ccc(Oc4cccnc4)cc3)CC2)cn1	-5%	13µM*	-20%	12%	-2%
Cc1ccc(-c2nc3ccsc3c(=O)[nH]2)cc1	-6%	2.1µM*	-13%	480%	14%
Cc1cccc(Cn2c(C(C)O)nc3ccccc32)c1 (stereo not drawn)	-7%	-9%	-11%	?	-10%
Cc1nn(C)cc1CN(C)C(=O)c1nn2c(c1Cl)NC(c1cccs1)CC2C(F)(F)F (stereo not drawn)	-23%	?	-24%	2%	26%
SMILES	Vaccinia mCherry	Pf growth 48h	VACV Venus inh	Pf growth 96h	AMA1 RON2 block
Cc1c(/C=N/NC(N)=O)c2ccccn2c1C(=O)c1ccc(F)cc1	-15%	1%	-12%	?	-18%
CCCCNC(=O)c1sc2ncnc(NCC3CCCO3)c2c1C (stereo not drawn)	-7%	/	3%	/	/
O=C(CCn1cnc2ccccc2c1=O)Nc1nc(-c2ccc(Br)cc2)cs1	-25%	-5%	?	9.3µM*	-6%[2.32 µM]
Cc1ccc(S(=O)(=O)N2CCN(C(=O)C(F)(F)F)C2c2ccc(N(C)C)cc2)cc1 (stereo not drawn)	11%	33%	7%	13µM*	12%
Cc1cccc(C)c1NC(=O)CC12CCCN1CCC2	/	-9%	/	6µM*	/
Cc1ccccc1-c1ccc(/C=C2/SC(N3CCOCC3)=NC2=O)o1	-24%	10µM*	-26%	?	-18%
COc1cc(NC(=O)c2c(C)oc3c2C2=NCCN2C=N3)cc(OC)c1OC	-5%	/	-3%	/	/
COc1ccc2[nH]cc(C=O)c2c1	/	14%	/	190%	3%
C=CCc1ccccc1OCC(O)Cn1ccnc1C (stereo not drawn)	-16%	-6%	-10%	1.5µM*	15%
CC(=O)N(CCC1(C(C)C)CCOC(C)(C)C1)Cc1ccco1 (stereo not drawn)	/	?	/	-27%	-5%
O=C(NCC1CCCCN1)c1cc(OCC(F)(F)F)ccc1OCC(F)(F)F (stereo not drawn)	35µM*!	-25%	10µM*!	?	2%
Cc1cnc(C(=O)Nc2ccccc2C(=O)N2CCOCC2)cn1	-9%	16%	4%	3.7µM*	12%
CCOC(=O)c1c(NC(=O)c2cc(=O)c3cc(C)cc(C)c3o2)sc(C)c1C	1%	/	-8%	/	/
Cc1cc(C)cc(C(=O)N2CC(C)SC2=Nc2cccc(S(=O)(=O)N(C)C)c2)c1 (stereo not drawn)	?	13µM*	-26%	?	-26%
COc1ccccc1/C=N\NC(=O)c1c(C)nc2ccc(Cl)cn12	/	32%	/	24%	33%
CCCn1c(CCC(=O)Nc2ccc(C)c(Cl)c2)nc2cccnc21	-8%	/	-9%	/	/
Cc1ccc(C(=O)Nc2cccnc2)cc1Cl	-1%	56%	-16%	10µM*	-6%
O=C(CC(=O)c1ccccc1O)c1cccc(F)c1	-1%	?	0%	?	41%
CCN(CC(=O)Nc1c(C(=O)OC)[nH]c2ccc(C)cc12)c1ccc2c(c1)OCO2	/	13µM*	/	?	?
Cc1ccc(C)c(CN2C(=O)CSc3ccc(C(=O)NCCc4ccc(Cl)cc4)cc32)c1	-18%	/	-19%	/	/
CC1(C)N=C(N)N=C(N)N1c1cccc(CN)c1	-2%	0.83µM*	-18%	0.93µM*	9%
N.N.O=C(O)C1(C(=O)O)CCC1.[Pt]	-15%	/	-9%	/	/
CCc1ccc(-c2nc(SCC(=O)NCC3CCCO3)c(-c3ccc(F)cc3)[nH]2)cc1 (stereo not drawn)	-21%	/	-16%	/	/
O=C(NCCN1CCCCC1)c1ccc(Cn2c(SCc3ccccc3)nc3cccnc32)cc1	-17%	/	-4%	/	/
CC(=O)c1cc(-c2ccccc2)n(CCC(=O)Nc2nc3c(C)cccc3s2)c1C	-19%	/	-19%	/	/
CCOC(=O)Cn1nnnc1C(C(C)C)N(Cc1cc2c(C)cc(C)cc2[nH]c1=O)C1CCCC1 (stereo not drawn)	/	6.6µM*	-16%	10%	2%
O=C(COc1ccccc1C(=O)Nc1cccnc1)Nc1ccc(Br)cc1	-10%	/	-25%	/	/
